# Bioassay records: PubChem BioAssay, several laboratories
# PAFAH1B2 FP inh: PAFAH1B2 enzyme inhibitors, primary screen, biochemical, fluorescence polarization, human. Platelet-activating factor acetylhydrolase IB subunit alpha2 (Homo sapiens), P68402. recombinant PAFAH1B2, FP-rhodamine activity probe. inhibition, % at 3.39 µM. actives 1.2% (n = 340,000). AID 492953, 2010;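 active = inhibition above the mean of all tested compounds plus 3 SD, cut at about 24% in these data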
# Target sequence (P68402 whole entry, looked up): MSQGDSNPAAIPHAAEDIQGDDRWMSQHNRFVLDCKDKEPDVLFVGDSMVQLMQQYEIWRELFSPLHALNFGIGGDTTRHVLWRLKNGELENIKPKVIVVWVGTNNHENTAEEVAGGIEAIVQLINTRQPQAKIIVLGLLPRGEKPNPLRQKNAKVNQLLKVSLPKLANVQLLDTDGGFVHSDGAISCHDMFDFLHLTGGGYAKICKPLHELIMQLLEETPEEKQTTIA
# PAFAH1B3 inh: PAFAH1B3 enzyme inhibitors, primary screen, biochemical, fluorescence polarization, human; Platelet-activating factor acetylhydrolase IB subunit alpha1 (Homo sapiens), Q15102; AID 492972, 2010; recombinant PAFAH1B3, FP-rhodamine probe; actives 0.28% (n = 340,000); inhibition, % at 3.39 µM;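 active = inhibition above the screen-wide average of all tested compounds plus 3 SD, cut at about 25% in these data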
# Target sequence (Q15102 whole entry, looked up): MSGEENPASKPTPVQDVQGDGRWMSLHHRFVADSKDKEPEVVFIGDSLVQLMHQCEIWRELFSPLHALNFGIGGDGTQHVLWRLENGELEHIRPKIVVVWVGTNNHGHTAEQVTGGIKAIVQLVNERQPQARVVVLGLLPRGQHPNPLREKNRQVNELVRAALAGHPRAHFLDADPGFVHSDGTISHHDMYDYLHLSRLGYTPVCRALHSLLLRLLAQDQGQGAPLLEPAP
# PAFAH2 FP inh: PAFAH2 enzyme inhibitors, primary screen, biochemical, fluorescence polarization, human; Platelet-activating factor acetylhydrolase 2, cytoplasmic (Homo sapiens), Q99487; actives 0.99% (n = 340,000); inhibition, % at 3.39 µM; recombinant PAFAH2, FP-rhodamine activity probe;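 active = inhibition above the mean over all tested compounds plus 3 SD, cut at about 30% in these data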;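 note: inhibitors block probe labeling of enzyme so polarization drops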
# pPAFAH inh: pPAFAH enzyme inhibitors, primary screen, biochemical, fluorescence polarization, human. Platelet-activating factor acetylhydrolase (Homo sapiens), Q13093. recombinant pPAFAH, FP-rhodamine probe fluorescence polarization. inhibition, % at 3.39 µM. actives 1.5% (n = 330,000). AID 463082, 2010;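 active = inhibition above the mean inhibition across the screen plus 3 SD, cut at about 25% in these data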;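 note: inhibitors block binding of the rhodamine activity-based probe so polarization drops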
# ATG4B inhibitor: ATG4B protease inhibitors, primary screen, biochemical, fluorescence, uHTS; Cysteine protease ATG4B (Homo sapiens), Q9Y4P1; ATG4B cleavage of LC3-PLA2, NBD-HPC fluorescence, 1 h; inhibition, % at 8.33 µM; actives 0.51% (n = 340,000); in the data active = inhibition above about 40%
# DAGLB inhibitor: DAGLB lipase inhibitors, primary screen, biochemical, fluorescence, HTS | actives 0.059% (n = 340,000) | Diacylglycerol lipase-beta (Homo sapiens), Q8NCG7 | inhibition, % at 5.17 µM | AID 504411, 2011 | HEK293T DAGLB membrane lysate, EnzChek fluorogenic substrate; in the data active = inhibition above about 34%
# Hits are given with their value; – = inactive; · = no result shown. A selection: hits, their analogues and other compounds. The true share with any hit is near 3%.
SMILES,PAFAH1B2 FP inh,PAFAH1B3 inh,PAFAH2 FP inh,pPAFAH inh,ATG4B inhibitor,DAGLB inhibitor
CCc1ccccc1NC(=O)c1cc([N+](=O)[O-])ccc1N1CCOCC1,–,–,–,–,–,–
CCC(C)NC(=O)COc1ccc(OCc2ccccc2)cc1 (stereo not drawn),27,–,–,–,–,–
COc1cc(CNC(=O)c2cnc(C)cn2)cc(OC)c1,–,–,–,–,–,–
c1cncc(-c2nc(N3CCOCC3)c3c4c(sc3n2)CCC4)c1,–,–,–,–,–,–
C[C@H]1CN([C@@H](C)CO)C(=O)CCCn2cc(nn2)CO[C@@H]1CN(C)C(=O)Nc1cccc(Oc2ccccn2)c1,·,·,·,·,·,–
CCOc1ccc(NC(=S)Nc2ccc3nsnc3c2)cc1,34,54,52,–,–,–
Cc1ccc(NC(=O)COC(=O)Cc2csc(-c3cccc(F)c3)n2)cc1C,–,–,–,27,–,–
CC1(C)CC2CC(C)(CN2S(=O)(=O)c2cccc(C(=O)OCC(N)=O)c2)C1 (stereo not drawn),28,–,–,–,–,–
CCN(CC)C(=O)[C@H]1CC(CC(=O)NC/C=C(\C)CCC=C(C)C)C(=O)N2CCc3c([nH]c4ccccc34)[C@]12C (stereo partly drawn),–,–,–,28,–,–
CC1CCC2C(C1)c1sc(=O)[nH]c1SC2(C)C (stereo not drawn),68,–,–,–,–,–
COc1ccc(CN2CC(=O)N(c3ccc(C)cc3)C2=S)cc1OC,–,–,–,–,–,–
CCCCNC(=O)c1cccc(S(=O)(=O)N2CC3(C)CC2CC(C)(C)C3)c1 (stereo not drawn),36,–,–,–,–,–
COCO/C=C(\NC(C)=O)c1ccccc1,–,–,–,–,–,–
CC1(OC(=O)c2cnc3ccccc3n2)C(=O)C=C2C=C(C3CC3)OC=C2C1=O (stereo not drawn),·,·,·,50,·,·
COc1ccc(C2CC(c3ccccc3O)=NN2c2ccccc2)cc1 (stereo not drawn),–,–,–,–,–,–
O=C(CCNC(=O)C1CCN(S(=O)(=O)c2ccc(F)cc2)CC1)NCc1ccc(F)cc1,27,–,–,–,–,–
C/C(=N\Nc1ccc(Cl)c(C(=O)O)c1)c1ccc[nH]1,–,–,–,33,–,–
O=C(Cc1ccc(Br)cc1)c1ccc(O)cc1O,82,–,–,–,–,–
CC(C)(C)OC(=O)[C@H]1[C@H](c2ccc([N+](=O)[O-])cc2)C2(C(=O)c3ccccc3C2=O)C2c3ccccc3C=NN21 (stereo partly drawn),83.8,–,–,–,–,–
Cc1ccc(C(=O)N/N=C/c2ccc(-c3ccc(Br)cc3[N+](=O)[O-])o2)o1,–,–,–,26.4,–,–
CCc1ccc(C(C#N)=CC=Cc2ccccc2)cc1,·,·,·,·,·,–
O=C(O)c1cccc(NC(CNS(=O)(=O)c2ccc(Cl)cc2)c2ccccc2)c1 (stereo not drawn),75,–,–,26,–,–
CN(C)/C=C1/Sc2ccccc2C1=O,–,–,–,–,–,–
O=C(O)Cc1ccc(C(=O)c2ccc(Cl)cc2)s1,–,–,–,–,–,–
COc1ccc2[nH]c3c(c2c1)CCN1C(=O)C(CC(=O)NCCCN(C)C)C[C@H](C(=O)N2CCCCC2)[C@@]31C (stereo partly drawn),–,–,–,–,–,–
SMILES,PAFAH1B2 FP inh,PAFAH1B3 inh,PAFAH2 FP inh,pPAFAH inh,ATG4B inhibitor,DAGLB inhibitor
CCc1ccc(-c2nc(CSCC(=O)N3CCN(c4ccccn4)CC3)c(C)o2)cc1,44,–,–,–,–,–
COc1ccc(CC(=O)OCC(=O)c2ccc(S(=O)(=O)N3CCCCC3)cc2)cc1,–,–,–,–,–,–
Cc1ccc(NC(=O)OCCN2CCN(S(=O)(=O)c3ccc(C)cc3)CCC2=O)cc1,29,–,–,–,–,–
Cc1c(C)n(Cc2ccccc2)c2ncnc(Cl)c12,–,–,–,–,–,–
CCCCCN(C(=O)CSc1n[nH]c(-c2ccc(C)cc2)n1)c1c(N)n(CCCC)c(=O)[nH]c1=O,29,–,–,–,–,–
C=CCn1c(SCC(=O)Nc2ccc(O)cc2)nc2sc(C)c(C)c2c1=O,–,–,–,·,–,–
Cc1nc2ccccc2n1CCOc1ccc([N+](=O)[O-])cc1,–,–,–,30,–,–
O=C(COC(=O)CCS(=O)(=O)c1ccc(Cl)cc1)NCCc1ccc(Cl)cc1Cl,26,–,–,–,–,–
O=C(NCc1ccccc1)c1cccc(COc2ccc3c(c2)CCC3)c1,–,–,–,–,–,–
Cc1cccc(OCCC(=O)OCC(=O)Nc2c(C)nn(-c3ccccc3)c2C)c1,–,–,–,29,–,–
O=C(COC(=O)c1c[nH]c2ccccc12)Nc1ccc(F)cc1,–,–,77.4,30.5,–,–
COc1ccc(/C=N/NC(=O)c2ccc(CN3C(=O)c4cccc5cccc3c45)cc2)cc1O,27,–,–,–,–,–
O=S(=O)(Nc1ccc(O)c2ccccc12)c1ccc(Br)cc1,·,·,·,–,·,·
CCCNC(=O)C1CCN(S(=O)(=O)c2ccc(Br)cc2)CC1,25,–,–,–,–,–
CCN1CCSc2ccc(C(=O)NCc3ccccc3Br)cc21,–,–,–,–,–,–
CC(=O)Nc1ccc(N(C(=O)CNC(=O)c2ccco2)C(C(=O)NC2CCCC2)c2ccco2)cc1 (stereo not drawn),–,–,–,–,–,–
O=C(NNC(=O)c1cccc2ccccc12)c1ccc(Br)cc1,–,–,–,·,–,–
Cc1c(NC(=O)C(C)OC(=O)C23CC4CC(CC(Br)(C4)C2)C3)c(=O)n(-c2ccccc2)n1C (stereo not drawn),48,–,–,–,–,–
Cc1ccc(-c2noc(COC(=O)c3ccco3)n2)cc1,–,–,–,–,–,–
CCN(CC)CCCNC(=O)Cn1cnc2ccc(S(=O)(=O)N3CCC(C)CC3)cc2c1=O,–,–,–,–,–,–
Cc1cc(C(=O)COc2ccc3ccc(=O)oc3c2)c(C)n1C,–,–,–,–,–,–
O=S(=O)(c1ccc(N2CCOCC2)cc1)N1CCOCC1,–,–,–,–,–,–
O=C1CC2CCCC(C1)S2=O (stereo not drawn),·,·,·,·,·,–
O=C(CN1C(=O)S/C(=C\c2ccc(Cl)cc2)C1=O)NC1C=CS(=O)(=O)C1 (stereo not drawn),–,–,–,–,–,–
COc1ccc(C2CC(c3ccccc3)=NN2c2ccc(Cl)c(C(=O)O)c2)cc1 (stereo not drawn),–,–,–,34,–,–
CC(C)c1ccc(N2C(=O)CC(Sc3nc4ccccc4o3)C2=O)cc1 (stereo not drawn),25.9,–,–,–,–,–
